Records with an inconclusive call do not appear. Activity calls are given as the source filed them. The calls were made as follows, unless noted: active = hit-call score of the fitted dose curve at least 0.9, where 1 is the maximum; inconclusive = response in the unintended direction; inactive = score below 0.9.

Test [1] in a line: ATG_TCF_b_cat_CIS: Attagene CIS-FACTORIAL HepG2 Assay for human T-Cell-Factor with beta-catenin (TCF/b-cat) (AID 2282965; active = hit-call score of the fitted dose curve at least 0.9, where 1 is the maximum; inactive = score below 0.9). As to conditions: HepG2 TCF/beta-catenin cis-reporter transcription, actives raise or lower the signal. Put shortly: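 Endogenous transcription factor activity is captured through cis-promoter reporter constructs transiently introduced into human HepG2 liver cells. Induced reporter mRNA is measured after 24 h and fitted bidirectionally relative to DMSO.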

The nature of test [2]: ATG_TAL_CIS: Attagene CIS-FACTORIAL HepG2 Assay for human TAL Basal Promoter (AID 2282966; active = hit-call score of the fitted dose curve at least 0.9, where 1 is the maximum; inactive = score below 0.9;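 also: background control endpoint measuring basal TAL promoter reporter mRNA not a specific factor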). The settings on record: HepG2 Attagene cis-factorial TAL promoter reporter; actives raise or lower the signal. Put shortly: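 Fluorescence of labelled reporter cDNA fragments, resolved by capillary electrophoresis, gave the readout. Human HepG2 liver cells carried transiently transfected cis-element reporter units and were treated for 24 hours; activity was fitted bidirectionally against DMSO.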

A short description of test [3]: ATG_TGFb_CIS: Attagene CIS-FACTORIAL HepG2 Assay for human Transforming Growth Factor (TGF) (AID 2282967; active = hit-call score of the fitted dose curve at least 0.9, where 1 is the maximum; inactive = score below 0.9). As to conditions: HepG2 Attagene CIS TGFb reporter, mRNA transcription; actives raise or lower the signal. Put shortly:
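Transcript-level reporter readout: HepG2 transfectants, 24 h exposure, RNA to cDNA, reporter-specific PCR, fluorescent primer extension, capillary sizing against ROX standards. Gain- or loss-of-signal relative to DMSO.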

The nature of test [4]: ATG_VDRE_CIS: Attagene CIS-FACTORIAL HepG2 Assay for human Vitamin D Receptor Element (VDRE) (AID 2282968; active = hit-call score of the fitted dose curve at least 0.9, where 1 is the maximum; inactive = score below 0.9). As to conditions: HepG2 VDRE cis-reporter transcription, actives raise or lower the signal. Put shortly: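 Reporter mRNA induction, quantified by capillary electrophoresis of fluorescently labelled RT-PCR products, was read 24 h after dosing HepG2 cells carrying transiently transfected cis-regulated reporter units; gain or loss relative to DMSO.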

For test [5], the target named is Estrogen receptor (Homo sapiens) (UniProt P03372). The experiment in a line: ATG_ERa_TRANS: Attagene TRANS-FACTORIAL HepG2 Assay for human Estrogen Receptor alpha (ERa) (AID 2282970). As to conditions: HepG2 Attagene TRANS ERa GAL4 reporter, mRNA. A digest of the protocol: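 Human liver HepG2, transient transfection of multiple GAL4-UAS reporter units; TRANS format (exogenous NR-Gal4 chimera). 24 h dosing. Readout: reporter mRNA, RT-PCR, 6-FAM primer extension, HpaI digest, capillary electrophoresis. Positive direction vs DMSO.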

Test [6] has as its target Steroid hormone receptor ERR1 (Homo sapiens) (UniProt P11474). Put plainly: ATG_ERRa_TRANS: Attagene TRANS-FACTORIAL HepG2 Assay for human Estrogen-Related Receptor alpha (ERRa) (AID 2282971). As to conditions: HepG2 Attagene TRANS reporter, ERRa transactivation. A digest of the protocol:
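Reporter transcript induction was quantified by RT-PCR and capillary electrophoresis of FAM-labelled, HpaI-cut products after 24 h treatment of HepG2 cells carrying transiently transfected GAL4-UAS reporter units and an exogenous ERRa-Gal4 fusion; activity scored as increase over DMSO.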

For test [7], the target named is X-box-binding protein 1 (Homo sapiens) (UniProt P17861). The experiment in a line: ATG_Xbp1_CIS: Attagene CIS-FACTORIAL HepG2 Assay for human X-box Binding Protein 1 (XBP1) (AID 2282972; active = hit-call score of the fitted dose curve at least 0.9, where 1 is the maximum; inactive = score below 0.9). As to conditions: HepG2 XBP1 cis-element reporter, Attagene multiplex; actives raise or lower the signal. Put shortly:
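HepG2 cells transiently transfected with multiple cis-element reporter units report endogenous TF activity; 24 h exposure, then reporter mRNA measured by RT-PCR, 6-FAM labelling, HpaI digestion and capillary electrophoresis. Bidirectional fitting versus DMSO.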

Test [8] in a line: ATG_M_19_TRANS: Attagene TRANS-FACTORIAL HepG2 Assay for M19 Transcription Factor (Internal Marker) (AID 2282974). As to conditions: HepG2 Attagene TRANS-FACTORIAL M19 internal marker reporter. A digest of the protocol: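 Transfected HepG2 (GAL4-UAS MRTUs), 24 h compound, TriZol RNA, DNase-treated RT, reporter PCR, FAM label, HpaI digest, CE fluorescence; gain vs DMSO.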
Test [9] deals with Bile acid receptor (Homo sapiens) (UniProt Q96RI1). Put plainly: ATG_FXR_TRANS: Attagene TRANS-FACTORIAL HepG2 Assay for Farnesoid X Receptor (FXR) (AID 2282979).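 Also: hits raise reporter mRNA above DMSO so AC50 marks FXR activation.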 The settings on record: HepG2 Attagene TRANS FXR-GAL4 reporter transcription. A digest of the protocol: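 Transient transfection of HepG2 with multiplexed GAL4-UAS reporter units; exogenous FXR-GAL4 chimera. Dose 24 h → TriZol RNA → oligo(dT) RT → PCR, 6-FAM primer extension, HpaI cut → CE. Gain vs DMSO.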

Test [10] can be described thus: ATG_M_32_TRANS: Attagene TRANS-FACTORIAL HepG2 Assay for M32 Transcription Factor (Internal Marker) (AID 2282984).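 Also: transcript level of a background control reporter unit measured by RT-PCR and capillary electrophoresis.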 The settings on record: HepG2 Attagene TRANS M32 internal marker reporter. Put shortly: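 Measures reporter mRNA induction in human HepG2 liver cells after 24 h chemical treatment. Transcripts from transiently transfected GAL4-UAS reporter units are amplified, fluorescently labelled and sized by capillary electrophoresis; gain of signal relative to DMSO.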

For test [11], the target named is Nuclear receptor subfamily 4 group A member 2 (Homo sapiens) (UniProt P43354). The experiment in a line: ATG_NURR1_TRANS: Attagene TRANS-FACTORIAL HepG2 Assay for human Nuclear Receptor Related Protein 1 (NURR1) (AID 2282985). The settings on record: HepG2 Attagene TRANS reporter, mRNA readout. Put shortly: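 Transient transfection of HepG2, human liver cells, with multiple GAL4-UAS reporter transcription units. Cells dosed 24 h, RNA isolated, reverse-transcribed, PCR-amplified, FAM-labelled, HpaI-digested, sized by capillary electrophoresis. DMSO served as negative control.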

Test [12] has as its target Transcriptional activator Myb (Homo sapiens) (UniProt P10242). Put plainly: ATG_Myb_CIS: Attagene CIS-FACTORIAL HepG2 Assay for human Myeloblastosis (Myb) Proto-Oncogene Transcription Factor (AID 2282986; active = hit-call score of the fitted dose curve at least 0.9, where 1 is the maximum; inactive = score below 0.9). The settings on record: HepG2 Attagene CIS-FACTORIAL Myb reporter transcription; actives raise or lower the signal. Put shortly:
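After 24 h of compound dosing, total RNA from transfected HepG2 cells is reverse-transcribed and the reporter sequences amplified, labeled and separated by capillary electrophoresis. Values come from bidirectional fitting against DMSO.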

The nature of test [13]: ATG_GAL4_TRANS: Attagene TRANS-FACTORIAL HepG2 Assay for GAL4 (Internal Marker) (AID 2282976). The settings on record: HepG2 Attagene TRANS GAL4 internal marker reporter. Put shortly:
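First, HepG2 cells were transfected with reporter units under GAL4-UAS control. Next, they were treated with chemical for 24 h. Finally, RNA was reverse-transcribed, PCR-amplified, FAM-labelled and resolved by capillary electrophoresis, with induction scored against DMSO.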

The target in test [14] is Estrogen-related receptor gamma (Homo sapiens) (UniProt P62508). Put plainly: ATG_ERRg_TRANS: Attagene TRANS-FACTORIAL HepG2 Assay for human Estrogen-Related Receptor gamma (ERRg) (AID 2282977).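 Also: hits increase reporter signal over DMSO so potencies reflect activators.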 The settings on record: HepG2 Attagene TRANS reporter, ERRg transactivation. A digest of the protocol:
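Transfect HepG2 with multiple GAL4-UAS reporter transcription units; dose chemicals 24 h; isolate RNA, reverse-transcribe with oligo(dT), PCR-amplify, label with 6-FAM, digest with HpaI; size fragments by capillary electrophoresis. DMSO serves as negative control.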

The target in test [15] is Glucocorticoid receptor (Homo sapiens) (UniProt P04150). Put plainly: ATG_GR_TRANS: Attagene TRANS-FACTORIAL HepG2 Assay for human Glucocorticoid Receptor (GR) (AID 2282978).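 Also: activators score as hits since higher reporter transcript over DMSO is fitted.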 As to conditions: HepG2 Attagene TRANS GR reporter, mRNA transcription. Put shortly: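 After 24 h incubation with test chemical, transfected HepG2 cells were lysed for RNA; reporter cDNA was amplified, FAM-labelled, HpaI-digested and sized on a capillary analyser. Signal gain relative to DMSO was scored.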

Test [16] concerns the target Oxysterols receptor LXR-alpha (Homo sapiens) (UniProt Q13133). Put plainly: ATG_LXRa_TRANS: Attagene TRANS-FACTORIAL HepG2 Assay for human Liver X Receptor alpha (LXRa) (AID 2282980). The settings on record: HepG2 Attagene TRANS reporter, LXRa transactivation. A digest of the protocol: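 Transfect HepG2 with GAL4-UAS multiplex reporter constructs (TRANS format, chimeric receptor-GAL4); treat 24 h; extract RNA, reverse-transcribe, PCR-amplify, FAM-label, HpaI-digest; resolve fragments by capillary electrophoresis. Upward response vs DMSO.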

Test [17] addresses Oxysterols receptor LXR-beta (Homo sapiens) (UniProt P55055). The experiment in a line: ATG_LXRb_TRANS: Attagene TRANS-FACTORIAL HepG2 Assay for human Liver X Receptor beta (LXRb) (AID 2282981). As to conditions: HepG2 Attagene TRANS GAL4-LXRb reporter, mRNA. A digest of the protocol:
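Transient transfection HepG2 (multiplexed RTUs, GAL4-UAS); NR-Gal4 chimera; 24 h exposure; RNA → RT-PCR → 6-FAM primer extension → HpaI → CE; increase vs DMSO.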

Test [18] addresses Hepatocyte nuclear factor 4-alpha (Homo sapiens) (UniProt P41235). The experiment in a line: ATG_HNF4a_TRANS: Attagene TRANS-FACTORIAL HepG2 Assay for human Hepatocyte Nuclear Factor 4 alpha (HNF4a) (AID 2282982). The settings on record: HepG2 HNF4a transactivation reporter, mRNA readout. A digest of the protocol: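 Readout is fluorescent reporter-transcript fragments resolved by capillary electrophoresis after RT-PCR from HepG2 cells dosed for 24 h. Cells carried transfected GAL4-UAS reporter constructs measuring exogenous NR-GAL4 chimera activity; DMSO served as baseline.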

Test [19] can be described thus: ATG_M_06_TRANS: Attagene TRANS-FACTORIAL HepG2 Assay for M06 Transcription Factor (Internal Marker) (AID 2282983).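 Also: reporter transcript level by RT-PCR then capillary electrophoresis fluorescence.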 The settings on record: HepG2 Attagene TRANS M06 internal marker reporter. A digest of the protocol: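 Transfect HepG2 with MRTUs → dose compounds 24 h → isolate RNA, oligo(dT) RT → PCR with reporter primers → 6-FAM primer extension → HpaI digest → CE fragment analysis. Positive direction vs DMSO.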

Test [20] concerns the target Nuclear receptor subfamily 1 group I member 3 (Homo sapiens) (UniProt Q14994). The experiment in a line: ATG_CAR_TRANS: Attagene TRANS-FACTORIAL HepG2 Assay for human Constitutive Androstane Receptor (CAR) (AID 2282969).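 Also: activators raise reporter mRNA above DMSO so AC50 marks induction.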 The settings on record: HepG2 Attagene TRANS-FACTORIAL CAR reporter. A digest of the protocol:
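Readout is reporter mRNA induction, quantified by fluorescent primer extension and capillary electrophoresis after RT-PCR. Cells were HepG2 transiently carrying chimeric NR-Gal4 constructs with GAL4-UAS reporters, treated for 24 h; activity scored upward from DMSO.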

Chain of X-box-binding protein 1 (Homo sapiens) (P17861 whole entry, looked up): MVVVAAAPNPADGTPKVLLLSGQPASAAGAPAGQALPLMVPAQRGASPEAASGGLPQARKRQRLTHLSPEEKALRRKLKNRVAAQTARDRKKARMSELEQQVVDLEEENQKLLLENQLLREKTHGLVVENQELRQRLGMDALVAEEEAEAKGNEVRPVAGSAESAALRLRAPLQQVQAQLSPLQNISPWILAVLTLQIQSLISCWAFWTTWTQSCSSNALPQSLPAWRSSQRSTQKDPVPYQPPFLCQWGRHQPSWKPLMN
Chain of Oxysterols receptor LXR-alpha (Homo sapiens) (Q13133 whole entry, looked up, the tested form may be a part): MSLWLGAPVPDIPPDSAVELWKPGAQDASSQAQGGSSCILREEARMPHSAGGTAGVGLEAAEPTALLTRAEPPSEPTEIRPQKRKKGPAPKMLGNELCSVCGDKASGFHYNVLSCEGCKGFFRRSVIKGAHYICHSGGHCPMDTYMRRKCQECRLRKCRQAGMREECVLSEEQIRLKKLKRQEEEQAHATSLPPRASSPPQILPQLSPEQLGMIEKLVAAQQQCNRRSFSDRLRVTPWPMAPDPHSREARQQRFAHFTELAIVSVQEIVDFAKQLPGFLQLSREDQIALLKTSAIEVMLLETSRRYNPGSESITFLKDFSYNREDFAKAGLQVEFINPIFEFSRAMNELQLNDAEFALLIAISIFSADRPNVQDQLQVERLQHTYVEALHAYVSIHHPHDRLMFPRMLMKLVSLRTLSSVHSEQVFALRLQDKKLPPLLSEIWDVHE
Chain of Oxysterols receptor LXR-beta (Homo sapiens) (P55055 whole entry, looked up, the tested form may be a part): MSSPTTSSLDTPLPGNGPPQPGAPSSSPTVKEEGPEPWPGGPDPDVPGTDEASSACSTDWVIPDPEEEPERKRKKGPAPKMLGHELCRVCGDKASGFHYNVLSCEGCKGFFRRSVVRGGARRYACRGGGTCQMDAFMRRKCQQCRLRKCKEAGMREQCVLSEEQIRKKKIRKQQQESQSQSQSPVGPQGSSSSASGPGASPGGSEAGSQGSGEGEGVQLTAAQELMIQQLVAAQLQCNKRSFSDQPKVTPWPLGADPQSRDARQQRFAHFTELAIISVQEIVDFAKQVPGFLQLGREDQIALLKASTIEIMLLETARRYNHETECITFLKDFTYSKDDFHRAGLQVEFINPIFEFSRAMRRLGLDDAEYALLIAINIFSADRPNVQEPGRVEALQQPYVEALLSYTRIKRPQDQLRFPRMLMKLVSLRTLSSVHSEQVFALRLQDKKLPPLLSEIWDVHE
Chain of Estrogen receptor (Homo sapiens) (P03372 whole entry, looked up, the tested form may be a part): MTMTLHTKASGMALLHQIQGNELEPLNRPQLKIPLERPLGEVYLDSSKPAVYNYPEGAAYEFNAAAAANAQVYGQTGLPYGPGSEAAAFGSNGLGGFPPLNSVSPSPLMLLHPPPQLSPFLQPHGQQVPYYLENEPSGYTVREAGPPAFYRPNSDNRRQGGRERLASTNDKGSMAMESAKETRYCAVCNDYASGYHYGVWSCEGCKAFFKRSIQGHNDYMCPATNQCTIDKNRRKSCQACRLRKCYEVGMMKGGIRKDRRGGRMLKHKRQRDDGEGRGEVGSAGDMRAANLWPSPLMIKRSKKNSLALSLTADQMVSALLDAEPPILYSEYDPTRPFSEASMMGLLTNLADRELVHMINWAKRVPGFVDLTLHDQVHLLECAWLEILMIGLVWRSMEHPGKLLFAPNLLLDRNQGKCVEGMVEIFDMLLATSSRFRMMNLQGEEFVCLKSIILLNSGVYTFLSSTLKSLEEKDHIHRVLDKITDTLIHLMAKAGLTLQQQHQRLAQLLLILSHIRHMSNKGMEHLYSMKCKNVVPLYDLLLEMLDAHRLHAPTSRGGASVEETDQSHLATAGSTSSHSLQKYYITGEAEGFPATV
Chain of Nuclear receptor subfamily 4 group A member 2 (Homo sapiens) (P43354 whole entry, looked up, the tested form may be a part): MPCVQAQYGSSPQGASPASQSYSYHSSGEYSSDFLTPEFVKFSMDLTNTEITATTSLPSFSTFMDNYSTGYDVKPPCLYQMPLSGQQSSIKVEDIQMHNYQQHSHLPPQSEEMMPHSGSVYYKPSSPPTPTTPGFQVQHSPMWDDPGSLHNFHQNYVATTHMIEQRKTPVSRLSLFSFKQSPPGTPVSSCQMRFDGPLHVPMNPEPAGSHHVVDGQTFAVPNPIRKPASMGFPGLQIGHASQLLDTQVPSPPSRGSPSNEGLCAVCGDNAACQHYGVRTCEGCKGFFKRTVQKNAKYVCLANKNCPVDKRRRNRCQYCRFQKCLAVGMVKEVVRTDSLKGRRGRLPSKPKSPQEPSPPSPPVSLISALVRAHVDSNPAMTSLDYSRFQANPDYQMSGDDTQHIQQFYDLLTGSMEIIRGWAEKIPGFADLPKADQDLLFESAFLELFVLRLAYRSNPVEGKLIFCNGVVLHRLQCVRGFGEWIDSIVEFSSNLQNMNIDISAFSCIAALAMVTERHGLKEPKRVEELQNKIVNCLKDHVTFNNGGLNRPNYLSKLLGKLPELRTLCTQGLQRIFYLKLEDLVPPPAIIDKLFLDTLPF
Chain of Transcriptional activator Myb (Homo sapiens) (P10242 whole entry, looked up): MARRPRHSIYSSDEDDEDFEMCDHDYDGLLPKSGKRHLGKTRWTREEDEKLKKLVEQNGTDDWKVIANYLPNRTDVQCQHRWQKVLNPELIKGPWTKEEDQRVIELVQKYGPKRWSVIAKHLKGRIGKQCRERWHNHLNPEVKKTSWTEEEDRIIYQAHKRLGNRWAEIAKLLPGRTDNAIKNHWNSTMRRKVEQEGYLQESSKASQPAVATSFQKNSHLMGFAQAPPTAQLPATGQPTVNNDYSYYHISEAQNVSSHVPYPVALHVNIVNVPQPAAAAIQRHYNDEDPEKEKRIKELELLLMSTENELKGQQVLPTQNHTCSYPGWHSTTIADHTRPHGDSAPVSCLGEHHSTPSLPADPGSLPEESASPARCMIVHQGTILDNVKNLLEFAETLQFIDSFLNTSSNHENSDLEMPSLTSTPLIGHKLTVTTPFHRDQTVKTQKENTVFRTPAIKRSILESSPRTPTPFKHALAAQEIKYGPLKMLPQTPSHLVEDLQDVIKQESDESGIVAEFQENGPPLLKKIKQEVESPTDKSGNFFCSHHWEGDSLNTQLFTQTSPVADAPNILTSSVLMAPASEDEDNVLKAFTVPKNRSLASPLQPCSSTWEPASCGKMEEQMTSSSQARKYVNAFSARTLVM
Chain of Glucocorticoid receptor (Homo sapiens) (P04150 whole entry, looked up): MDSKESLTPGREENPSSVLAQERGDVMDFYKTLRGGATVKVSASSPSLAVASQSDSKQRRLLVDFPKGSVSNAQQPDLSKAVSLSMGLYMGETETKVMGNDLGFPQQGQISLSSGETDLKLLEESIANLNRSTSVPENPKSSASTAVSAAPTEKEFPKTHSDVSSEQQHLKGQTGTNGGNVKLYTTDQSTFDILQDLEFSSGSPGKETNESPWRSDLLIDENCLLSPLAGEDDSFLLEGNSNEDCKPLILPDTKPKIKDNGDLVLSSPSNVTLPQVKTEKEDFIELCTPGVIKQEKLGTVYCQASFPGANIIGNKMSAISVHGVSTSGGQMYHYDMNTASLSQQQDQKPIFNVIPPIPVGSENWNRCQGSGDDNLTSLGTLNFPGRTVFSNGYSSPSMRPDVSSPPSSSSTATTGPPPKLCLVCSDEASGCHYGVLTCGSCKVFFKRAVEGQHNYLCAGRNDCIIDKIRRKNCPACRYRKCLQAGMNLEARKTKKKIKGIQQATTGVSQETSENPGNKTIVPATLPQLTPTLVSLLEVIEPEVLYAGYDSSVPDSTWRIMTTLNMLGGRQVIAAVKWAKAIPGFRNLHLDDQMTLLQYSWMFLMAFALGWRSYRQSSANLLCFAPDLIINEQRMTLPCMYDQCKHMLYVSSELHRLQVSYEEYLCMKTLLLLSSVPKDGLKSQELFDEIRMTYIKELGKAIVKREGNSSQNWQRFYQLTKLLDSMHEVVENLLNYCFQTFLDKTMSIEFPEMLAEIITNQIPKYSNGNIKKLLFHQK
Chain of Nuclear receptor subfamily 1 group I member 3 (Homo sapiens) (Q14994 whole entry, looked up, the tested form may be a part): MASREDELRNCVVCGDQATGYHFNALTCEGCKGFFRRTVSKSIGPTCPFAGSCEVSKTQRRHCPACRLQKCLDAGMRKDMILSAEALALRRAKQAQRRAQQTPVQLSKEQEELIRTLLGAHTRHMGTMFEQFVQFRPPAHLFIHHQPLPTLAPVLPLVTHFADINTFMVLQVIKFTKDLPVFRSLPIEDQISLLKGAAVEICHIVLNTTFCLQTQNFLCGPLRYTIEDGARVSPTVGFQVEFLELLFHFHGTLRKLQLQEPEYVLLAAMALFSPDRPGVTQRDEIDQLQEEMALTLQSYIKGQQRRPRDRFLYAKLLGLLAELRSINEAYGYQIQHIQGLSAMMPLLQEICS
Chain of Hepatocyte nuclear factor 4-alpha (Homo sapiens) (P41235 whole entry, looked up, the tested form may be a part): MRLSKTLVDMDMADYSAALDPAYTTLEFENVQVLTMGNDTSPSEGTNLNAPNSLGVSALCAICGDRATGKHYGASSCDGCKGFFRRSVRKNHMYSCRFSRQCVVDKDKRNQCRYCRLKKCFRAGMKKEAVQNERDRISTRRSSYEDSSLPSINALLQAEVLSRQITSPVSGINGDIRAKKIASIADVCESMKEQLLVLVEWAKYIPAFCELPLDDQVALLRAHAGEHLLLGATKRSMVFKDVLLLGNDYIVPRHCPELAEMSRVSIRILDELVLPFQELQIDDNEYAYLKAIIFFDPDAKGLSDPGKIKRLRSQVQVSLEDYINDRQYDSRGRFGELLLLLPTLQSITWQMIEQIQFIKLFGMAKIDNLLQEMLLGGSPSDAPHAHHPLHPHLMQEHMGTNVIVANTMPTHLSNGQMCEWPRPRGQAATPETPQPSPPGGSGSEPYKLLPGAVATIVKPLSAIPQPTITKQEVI

Take `CCc1c(C(=O)NN2CCCCC2)nn(-c2ccc(Cl)cc2Cl)c1-c1ccc(Br)cc1`: the AC50 (as a rule, the midpoint of the concentration-response curve, whichever way the signal moves) in test [1] is 3.53 µM (active); in test [4], 1.38 µM (active). Moreover, the result in test [2], in test [3], in [5], in [6], in test [7] and in test [8] was inactive. Besides, the result in [9], in [10], in test [11] and in [12] was inactive.

As to `NS(=O)(=O)c1cc2c(cc1Cl)NCNS2(=O)=O`, the outcome in test [1], in test [2], in test [3], in [5], in test [6] and in test [7] was inactive. Also, the molecule was classed as inactive in test [8], in test [13], in test [14], in test [15], in [16] and in test [17]. Moreover, the molecule was called inactive in test [18], in test [19], in test [10], in test [11] and in test [12]. The half-maximal activity concentration (AC50) in [4] is 4.41 µM (active).

`Nc1ccccc1N`: the call in test [1], in [2], in test [3], in test [20], in [5] and in [15] was inactive. Besides, the outcome in [16], in test [17], in test [18], in test [10] and in test [12] was inactive. The AC50 in test [4] was 34.8 µM (active); in test [7], 51.8 µM (active).

On to `COc1ccc(C)cc1N`, for which the molecule was classed as inactive in test [1], in test [2], in test [3], in test [4], in test [20] and in [5]. Besides, the result in test [7], in test [8], in test [13], in [15], in test [16] and in [17] was inactive. In addition, the outcome in test [19], in test [11] and in test [12] was inactive.
